Here are results for 33 compounds from PubChem BioAssay (NCATS).

Molecules are shown by their SMILES. Several values for one entry are separate records, joined by “and”; a condition that tells them apart may be missing. Equal values may be shown once. Records with an inconclusive call do not appear. Unmarked numbers belong to inactive results. Activity calls are given as the source filed them. The call rests on the fitted dose curve; in most records, active means well fitted curve in the direction sought with a large enough effect; inconclusive means small, poorly fitted or top-dose-only effect, or another doubt; inactive means no such curve, though single readings can be large; an effect the other way counts as inactive or inconclusive.
Potency means the concentration at half of the fitted maximal effect.

The test system of the first experiment is Zika virus NS2B-NS3 protease. In words: Primary screen GU AMC qHTS for Zika virus inhibitors (AID 1347154). Further: nearly all actives have a fitted effect of over 70% in size.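 On activity change, negative = inhibition: 0% = no-inhibitor control and -100% = no-enzyme control.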 Particulars: Zika NS2B-NS3 unlinked protease, AMC fluorogenic substrate; series mostly up to 54.1 µM; activity change, negative = inhibition: at the top concentration. The gist of the method: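 Unlinked Zika NS2B hydrophilic domain/NS3 protease domain noncovalent complex (25 nM final) in 10 mM Tris-HCl pH 8.0, 0.01% Tween 20, with AMC peptide substrate. Fluorescence (ex 340, em 450 nm) change over 15 min, room temperature; percent inhibition fitted to 4-parameter Hill equation.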
`COc1ccc(Cc2nccc3cc(OC)c(OC)cc23)cc1OC`: the Potency result is “inactive”. For `CCCC(C)(COC(N)=O)COC(=O)NC(C)C` (stereo not drawn), the Potency result was “inactive”. On to `C=C1CC[C@@]2(O)[C@H]3Cc4ccc(O)c5c4[C@@]2(CCN3CC2CC2)[C@H]1O5`, for which the “activity change, negative = inhibition” value was 4.74%. As to `COC1(CS(=O)c2ccccc2)CCN(CCc2c[nH]c3ccc(F)cc23)CC1` (stereo not drawn), the Potency entry is “inactive”. For the compound `CCC(C(N)=O)N1CCCC1=O` (stereo not drawn), the Potency result was “inactive”. As for `CNC(=O)N1N=C(c2ccc(N)cc2)c2cc3c(cc2CC1C)OCO3` (stereo not drawn), the “activity change, negative = inhibition” value was 1.69%.

Consider `CC[N+](CC)(CC)CC`, for which the “activity change, negative = inhibition” value was -2.48%. In the case of `CCC(COC(=O)c1cc(OC)c(OC)c(OC)c1)(c1ccccc1)N(C)C` (stereo not drawn), the “activity change, negative = inhibition” value is -6.15%. Turning to `c1ccc2c(c1)Nc1ccccc1S2`, the Potency entry was “inactive”.

Take `C[C@]12C/C(=C/O)C(=O)C[C@@H]1CC[C@@H]1[C@@H]2CC[C@@]2(C)[C@H]1CC[C@]2(C)O`: the “activity change, negative = inhibition” value is 3%. With `CC(C)=CC1C(C(=O)OCc2cccc(Oc3ccccc3)c2)C1(C)C` (stereo not drawn), the “activity change, negative = inhibition” value is -10.3%. Regarding `CCN(CC)CCOC(=O)C(O)(c1ccccc1)c1ccccc1`, the “activity change, negative = inhibition” value was -1.03%. Consider `C#CCOC(C(=O)OCCN(C)C)(c1ccccc1)c1ccccc1`, for which the “activity change, negative = inhibition” value was 0.547%.

Regarding `CN(C)[C@@H]1C(=O)C(C(N)=O)=C(O)[C@@]2(O)C(=O)C3=C(O)c4c(O)cccc4[C@@](C)(O)[C@H]3C[C@@H]12`, the “activity change, negative = inhibition” value is -16.5%. On to `N#CC(C#N)=Cc1ccc(O)c(O)c1`, for which the Potency entry is “inactive”.

On to `C#CCN(C)[C@H](C)Cc1ccccc1`, for which the Potency result is “inactive”. In the case of `CC(C)NCC(O)c1ccccc1Cl` (stereo not drawn), the “activity change, negative = inhibition” value was -3.79%.

With `CNC(=O)c1ccc(N2C(=S)N(c3ccc(C#N)c(C(F)(F)F)c3)C(=O)C23CCC3)cc1F`, the “activity change, negative = inhibition” value is 3.46%.

In the case of `CN1C(=S)CN=C(c2ccccc2)c2cc(Cl)ccc21`, the “activity change, negative = inhibition” value is 4.75%.

On to `Cn1cc(C2=C(c3cn(C4CCN(Cc5ccccn5)CC4)c4ccccc34)C(=O)NC2=O)c2ccccc21`, for which the Potency entry was “inactive”. Regarding `CC1OC(C)OC(C)O1` (stereo not drawn), the “activity change, negative = inhibition” value is -2.95%. Take `NCCc1cc(O)c(O)cc1O`: the Potency is 4.55 µM (active) and 21.2 µM (active). `CN(C)CCc1ccc(O)cc1`: the Potency result is “inactive”. Consider `O=c1oc2ccccc2c(O)c1C(CC(O)c1ccc(-c2ccc(Br)cc2)cc1)c1ccccc1` (stereo not drawn), for which the Potency is 14.1 µM (active). Take `OCCOc1ccccc1`: the “activity change, negative = inhibition” value was 0.226%. As for `FC(F)(F)c1cccc(C2=CCN(CCc3ccc4ccccc4c3)CC2)c1`, the Potency result was “inactive”.

Regarding `CC1=C2C[C@@H]3[C@@H](CC=C4C[C@@H](O)CC[C@@]43C)[C@@H]2CC[C@]12O[C@H]1C[C@H](C)CN[C@H]1[C@H]2C`, the “activity change, negative = inhibition” value is 7.72%. For `COc1ccc2c(c1OC)CN1CCc3cc4c(cc3C1C2)OCO4` (stereo not drawn), the Potency result is “inactive”. As for `CC(C)(C)NCC(O)c1cc(Cl)c(N)c(Cl)c1` (stereo not drawn), the “activity change, negative = inhibition” value was 0.145%. Regarding `C[C@@H]1[C@@H](CC(C[C@H]2O[C@@H]3O[C@]4(C)CC[C@@H]5[C@H](C)CC[C@@H]([C@H]2C)[C@@]35OO4)C[S+](=O)([O-])c2ccc(COC(=O)N(C)C)cc2)O[C@@H]2O[C@]3(C)CC[C@H]4[C@H](C)CC[C@@H]1[C@@]24OO3` (stereo partly drawn), the “activity change, negative = inhibition” value is 4.33%. In the case of `CCOC(=O)C1(c2ccccc2)CCN(CCC(C#N)(c2ccccc2)c2ccccc2)CC1`, the “activity change, negative = inhibition” value was -4.49%. For `NP(N)(=O)NC(=O)c1ccc(F)cc1`, the Potency result is “inactive”.

System in a further experiment: not listed separately
Kind of experiment: Confirmatory screen NINDS Rhodamine qHTS for Zika virus inhibitors (AID 1347161). Further: nearly all actives have a fitted effect of over 60% in size.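 On activity change, negative = inhibition: purified Zika NS2B-NS3 protease with linked NS2B cofactor domain and Rhodamine110 peptide substrate; plate controls were no-inhibitor control for no effect and no-enzyme control for full effect.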 As to conditions: purified enzyme assay, Rhodamine110 substrate fluorescence, 15 min; series mostly up to 114 µM; activity change, negative = inhibition: at the top concentration. From the text:
Avindra Nath, Ph.D., National Institute of Neurological Disorders and Stroke (NINDS), Bethesda, MD
Radhakrishnan Padmanabhan, Ph.D., Georgetown University (GU), Washington D.C.
Zika Virus causes congenital defects, including microcephaly and is associated with Guillain-Barre syndrome, eningoencephalitis and myelitis in infected adult. […] Using a target-based approach, we hope to establish a screening paradigm to uncover novel, cell-active NS2B-NS3 protease (Zika Virus) specific inhibitors from NCATS' collection of small molecules using qHTS.
Four assay panel was created to identify potential Zika Virus inhibitors. Namely, (1) GU unlinked NS2B-NS3 AMC tagged protease qHTS, (2) GU unlinked NS2B-NS3 Rhodamine tagged protease qHTS, (3) NINDS linked NS2B-NS3 AMC tagged protease qHTS, (4) NINDS linked NS2B-NS3 Rhodamine tagged protease qHTS. Active compounds were re-acquired and re-screened to confirm inhibition. Inhibitors were further screened against various confirmatory and counterscreens in dose response format.
Early Translation Branch (ETB)
National Center for Advancing Translational Sciences (NCATS), Rockville, MD
National Institute of Health (NIH), Bethesda, Maryland
For the linked assay, Nath lab (NINDS) provided the purified linked NS2B-NS3 protease which is consists of hydrophilic domain of NS2B linked to the NS3 protease domain by a flexible (-[…]-) linker. Control compound aprotinin is obtained from Thermo Scientific (#78432; Waltham, Massachusetts). Rhodamine110 substrate ([N-Cbz]-Nle-Lys-Arg-Arg-Rhod110-Arg-Arg-Lys-Nle-[N-Cbz]) was purchased from either Genscript or Bachem.
1536-well Protease (Rhodamine110 Substrate) Assay:
Briefly, 3 microL of enzyme (25 nM final concentration), in assay buffer (10 mM Tris-HCl pH 8.0 with 0.01% Tween 20) were dispensed into a 1,536-well solid-bottom black plate (Greiner Bio One, Monroe, NC). Twenty-three nL of compounds (final concentration range 7.28 nM to 114 microM) or control Aprotinin (final concentration range 3.47 nM to 114 microM) were transferred via Wako Pin-tool (Wako Automation, Richmond, VA). Samples were incubated (room temperature, protected from light) for 15 minutes followed by a 1 microL Rhodamine110 substrate addition (1.5 microM final concentration). Plates were then immediately read on a ViewLux High-throughput CCD imager (PerkinElmer, Waltham, MA) equipped with FITC fluorescence optics (480(20) nm excitation, 540(25) nm emission), then incubated (room temperature, protected from light) for 15 minutes (~15% conversion). The change in fluorescence intensity over the 15-minute reaction period was normalized against no-inhibitor and no-enzyme controls and the resulting percent inhibition data were fitted to a 4-parameter Hill equation. Aprotinin was used as intraplate control.
Turning to `CN(C)[C@@H]1C(=O)C(C(N)=O)=C(O)[C@@]2(O)C(=O)C3=C(O)c4c(O)cccc4[C@@](C)(O)[C@H]3C[C@@H]12`, the “activity change, negative = inhibition” value is -10.4%. For the compound `N[C@@H](Cc1ccc(Oc2cc(I)c(O)c(I)c2)c(I)c1)C(=O)O`, the Potency was 11.2 µM (active) and 4.94 µM (active). Turning to `O=c1oc2ccccc2c(O)c1C(CC(O)c1ccc(-c2ccc(Br)cc2)cc1)c1ccccc1` (stereo not drawn), the Potency is 3.16 µM (active).

The test system of a further experiment is Zika virus NS2B-NS3 protease (linked). In words: 384 well plate NINDS AMC confirmatory qHTS for Zika virus inhibitors (AID 1347163). Further: nearly all actives have a fitted effect of over 50% in size. Particulars: Recombinant NS2B-NS3 protease, Ac-VKTGKR-AMC fluorescence. In a few lines:
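Linked protease 5/30/60 nM final; cpds up to 1 mM final, ~15 min preinc. Substrate Ac-VKTGKR-AMC 30 microM final. RT, dark, 25 min; FI ex 355/em 460; normalized to no-enzyme/no-inhibitor ctrls.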
For the compound `CN(C)[C@@H]1C(=O)C(C(N)=O)=C(O)[C@@]2(O)C(=O)C3=C(O)c4c(O)cccc4[C@@](C)(O)[C@H]3C[C@@H]12`, the Potency was 224 µM (active).

Take `N[C@@H](Cc1ccc(Oc2cc(I)c(O)c(I)c2)c(I)c1)C(=O)O`: the Potency was 50.1 µM (active).

Take `O=c1oc2ccccc2c(O)c1C(CC(O)c1ccc(-c2ccc(Br)cc2)cc1)c1ccccc1` (stereo not drawn): the Potency is 31.6 µM (active).
